# Out of some 310,000 compounds screened, about 2,200 (0.71%) showed an effect of 50% or more. The effect is printed as a negative number. The sample holds strong results, similar compounds and a random draw of the others, so the mix is not that of the screen.
# Biological target: human ether-à-go-go-related gene (hERG) potassium channel (human, UniProt Q12809)
# Assay: primary screen, population patch clamp on CHO cells stably expressing hERG; higher = less effect of the substance
# human ether-à-go-go-related gene (hERG) potassium channel, sequence (Q12809 whole entry, looked up): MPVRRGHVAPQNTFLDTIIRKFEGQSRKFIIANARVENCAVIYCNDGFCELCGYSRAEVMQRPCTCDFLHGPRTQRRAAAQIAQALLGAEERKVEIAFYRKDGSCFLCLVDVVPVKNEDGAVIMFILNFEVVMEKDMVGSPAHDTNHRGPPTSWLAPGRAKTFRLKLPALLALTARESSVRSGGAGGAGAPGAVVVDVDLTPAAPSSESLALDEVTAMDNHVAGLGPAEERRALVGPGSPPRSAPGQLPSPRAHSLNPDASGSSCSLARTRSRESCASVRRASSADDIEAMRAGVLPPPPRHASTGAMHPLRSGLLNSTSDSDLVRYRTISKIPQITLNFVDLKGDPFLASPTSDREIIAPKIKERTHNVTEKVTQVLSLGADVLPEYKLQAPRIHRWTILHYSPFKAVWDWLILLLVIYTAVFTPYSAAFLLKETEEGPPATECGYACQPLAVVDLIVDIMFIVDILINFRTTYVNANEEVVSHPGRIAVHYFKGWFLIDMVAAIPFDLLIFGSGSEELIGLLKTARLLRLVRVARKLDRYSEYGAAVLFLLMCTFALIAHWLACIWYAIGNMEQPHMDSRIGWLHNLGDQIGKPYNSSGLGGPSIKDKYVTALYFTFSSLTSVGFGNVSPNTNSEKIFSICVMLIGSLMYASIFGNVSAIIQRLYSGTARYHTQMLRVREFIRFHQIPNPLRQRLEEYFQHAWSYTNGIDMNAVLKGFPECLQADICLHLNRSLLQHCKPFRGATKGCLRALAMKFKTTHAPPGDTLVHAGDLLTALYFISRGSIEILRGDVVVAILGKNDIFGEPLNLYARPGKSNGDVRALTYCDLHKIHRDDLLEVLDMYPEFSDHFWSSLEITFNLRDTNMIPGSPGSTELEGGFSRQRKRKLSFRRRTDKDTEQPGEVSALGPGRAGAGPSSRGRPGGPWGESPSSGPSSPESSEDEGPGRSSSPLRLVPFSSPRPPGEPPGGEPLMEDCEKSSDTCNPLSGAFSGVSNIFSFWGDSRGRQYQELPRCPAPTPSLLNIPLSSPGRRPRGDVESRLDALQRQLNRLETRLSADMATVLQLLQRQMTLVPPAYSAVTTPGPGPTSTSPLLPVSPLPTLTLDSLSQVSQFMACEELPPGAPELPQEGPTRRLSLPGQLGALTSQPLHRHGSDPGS
row,Structure (SMILES),"hERG current change (%, negative = inhibition) at 1uM [%]"
1,Cc1c(Cl)cccc1NC(=S)NNc1ncc(C(F)(F)F)cc1Cl,4.45
2,CC1CCCC(NC(=O)CSc2nnnn2C)C1C (stereo not drawn),13.2
3,Cc1sc2ncnc(SCC(=O)N3CCN(C(=O)c4ccco4)CC3)c2c1C,-67.3
4,COc1ccccc1C(=O)Nc1ccnn1C1CCN(Cc2ncc[nH]2)CC1,6
5,CC(C)c1ccc(O)c(CN2CCN(c3ccccc3)CC2)c1,10.3
6,O=C(CSCc1ccccn1)Nc1ccccc1,-0.275
7,Cc1ccc(C)c2c(SC(C)C(=O)NCc3ccco3)nc(-c3ccccc3)nc12 (stereo not drawn),-71.2
8,NS(=O)(=O)c1ccc(CCNC(=O)c2ccccc2F)cc1,4.79
9,Cc1c(C(=O)N2CCN(c3ccc([N+](=O)[O-])cc3)CC2)oc2ccccc12,-12.9
10,Cc1nn(CC(=O)Nc2cccnc2)c(=O)c2ccccc12,-9.14
11,CC(C)CCCN1C(N(C)C)=NC[C@@H]1Cc1ccccc1,-2.29
12,CCOc1ccc(Br)cc1C1C(C(=O)OC)=C(N)Oc2cc(N(C)C)ccc21 (stereo not drawn),16.6
13,Cc1cccc(C(=O)NC(=S)Nc2ccccc2C(=O)O)c1,6.08
14,CCOCCCN(C)C1CCN(C(=O)c2oc3ccccc3c2NC(=O)c2cccc([N+](=O)[O-])c2)CC1,-86
15,CCCCCn1c(N2CCC(Cc3ccccc3)CC2)nc2c1c(=O)[nH]c(=O)n2C,11.2
16,O=C(Nc1ccnn1C1CCN(Cc2cccc(F)c2F)CC1)C1CCCC1,8
17,COc1cc(NC(=O)CSc2nccc(C)n2)c(C(=O)O)cc1OC,-7.07
18,CCOC(=O)/C=C1\SCC(=O)N1CC(=O)Nc1ccc(OC)c(OC)c1,12.2
19,CC(C)CCC(CCN1CCCC1)c1ccc2c(c1)OCO2.O=C(O)C(=O)O (stereo not drawn),-83.3
20,CN(C)CCCNC(=O)/C(=C/c1ccc(-c2ccc([N+](=O)[O-])cc2)o1)NC(=O)c1ccccc1,-52.5
21,CCOC(=O)C1=C(c2ccccc2)Nc2ncnn2C1c1cccc(OC)c1OC (stereo not drawn),21.4
22,O=C(COc1ccccc1)N1CCN(C2CCCC2)CC1.O=C(O)C(=O)O,8.65
23,CC(CNC(=O)c1ccc(N)cc1)NC(=O)c1ccc(N)cc1 (stereo not drawn),12
24,Cc1ccc(S(=O)(=O)N2CCN(c3ccccc3)CC2)cc1C(=O)NC1CCCCC1,10.8
